{"source": "PubChem BioAssay AID588591", "about": "(National Center for Advancing Translational Sciences (NCATS), 2011)", "note": "Screen size: about 390,000 compounds; about 4,700 (1.2%) were called active. Another 4% or so got no clear call; they are omitted. What follows is part of a selection rich in actives, with near analogues and random picks from the rest. A number with no mark means an inactive call. The call rests on the fitted dose curve; in most records, active means well fitted inhibition curve with a large enough effect; inconclusive means small, poorly fitted or top-dose-only effect, or another doubt; inactive means no such curve, though single readings can be large or run the other way. On the % scale 0 is the no-effect control and ±100 the full control effect; potency means the concentration at half of the fitted maximal effect.", "data": [{"target": "DNA polymerase eta (Homo sapiens) (UniProt Q9Y253)", "sequence (Q9Y253 whole entry, looked up)": "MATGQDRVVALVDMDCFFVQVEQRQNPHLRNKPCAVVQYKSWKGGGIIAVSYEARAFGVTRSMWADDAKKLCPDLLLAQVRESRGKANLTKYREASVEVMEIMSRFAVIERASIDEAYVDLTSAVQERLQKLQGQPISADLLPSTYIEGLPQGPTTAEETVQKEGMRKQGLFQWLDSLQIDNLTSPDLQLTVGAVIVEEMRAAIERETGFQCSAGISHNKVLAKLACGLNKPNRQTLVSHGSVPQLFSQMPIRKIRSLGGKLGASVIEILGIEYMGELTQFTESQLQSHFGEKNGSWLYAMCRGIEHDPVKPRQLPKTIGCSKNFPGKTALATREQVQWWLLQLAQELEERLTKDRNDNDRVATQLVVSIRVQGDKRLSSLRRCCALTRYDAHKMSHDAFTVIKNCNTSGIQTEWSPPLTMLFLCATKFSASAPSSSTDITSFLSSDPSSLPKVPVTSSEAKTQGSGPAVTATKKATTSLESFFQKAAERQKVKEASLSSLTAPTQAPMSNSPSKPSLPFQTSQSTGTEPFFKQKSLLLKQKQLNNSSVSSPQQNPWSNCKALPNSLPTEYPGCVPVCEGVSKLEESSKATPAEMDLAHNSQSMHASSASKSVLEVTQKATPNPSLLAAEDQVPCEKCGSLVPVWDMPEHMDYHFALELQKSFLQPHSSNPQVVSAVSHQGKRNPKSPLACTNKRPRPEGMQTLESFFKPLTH", "experiment": "qHTS for Inhibitors of Polymerase Eta", "settings": "recombinant Pol eta, fluorescent DNA replication assay; series mostly up to 114 µM; activity change, negative = inhibition: at the top concentration", "how_it_was_run": "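Fluorescent replication assay: 50 nM final substrate added after a 15 min room-temperature compound preincubation with 10 nM enzyme. Signal taken at 0 min and again at 10 min.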", "units": {"activity change, negative = inhibition": "%"}, "values": [{"smiles": "COc1ccccc1CNC(=O)c1ccc(-n2c(C)cc3c2CCCC3)cc1", "activity change, negative = inhibition": -7.73}, {"smiles": "Cc1ccccc1NC(=O)Cn1c(=O)n(CCc2ccccc2)c(=O)c2ccccc21", "activity change, negative = inhibition": -18.2}, {"smiles": "COc1cc(CCC(=O)OCC(=O)Nc2cccc(S(N)(=O)=O)c2)cc(OC)c1OC", "activity change, negative = inhibition": -22.8}, {"smiles": "Cc1oc2ccc(O)c(CN3CCCCC3)c2c1C(=O)Nc1cccc(C(F)(F)F)c1", "activity change, negative = inhibition": -20.5}, {"smiles": "COc1ccc(CCC(=O)NCc2ccc3c(c2)CCN3C(=O)c2ccc(F)cc2)cc1", "activity change, negative = inhibition": -11.5}, {"smiles": "Cc1ccc(NC(=O)c2cc(-c3ccc(C)o3)nc3ccccc23)nc1", "Potency": "22.4 µM (active)"}, {"smiles": "CN(Cc1ccco1)S(=O)(=O)c1nnc(NC(=O)c2ccccc2)s1", "activity change, negative = inhibition": -18.2}, {"smiles": "Cc1ccccc1CNC(=O)C(=O)NCC(c1cccs1)S(=O)(=O)c1cccs1", "note": "(centres undefined)", "activity change, negative = inhibition": -3.21}, {"smiles": "O=C(N/N=C/c1ccc(OCC2COCCO2)cc1)c1ccc(Br)cc1", "note": "(centres undefined)", "activity change, negative = inhibition": -9.88}, {"smiles": "O=C(CC(c1cccs1)N1Cc2ccccc2C1=O)Nc1ccc(F)cc1F", "note": "(centres undefined)", "activity change, negative = inhibition": -6.05}, {"smiles": "CN(c1ccccc1)S(=O)(=O)c1ccc(Cl)c(C(=O)OCC(=O)N2CCOCC2)c1", "activity change, negative = inhibition": -22.1}, {"smiles": "C=CC1=C(C(=O)O)N2C(=O)[C@@H](NC(=O)/C(=N\\OCC(=O)O)c3csc(N)n3)[C@H]2SC1", "Potency": "7.08 µM (active)"}, {"smiles": "Cc1ccc(C(=O)Oc2coc(CSc3nnc(NC(=O)c4cccs4)s3)cc2=O)cc1C", "Potency": "7.94 µM (active)"}, {"smiles": "Cc1c(Cl)cnc(NC(=O)COC(=O)c2ccc(S(=O)(=O)NCc3ccco3)cc2)c1Cl", "activity change, negative = inhibition": -20.6}, {"smiles": "COc1ccc(C2Sc3ccccc3NC3=C2C(=O)c2ccccc23)c(OC)c1OC", "note": "(centres undefined)", "activity change, negative = inhibition": -10.5}, {"smiles": "CC(C)NC(=O)/C(C#N)=C\\c1ccc(N(C)C)c(Br)c1", "activity change, negative = inhibition": -1.4}, {"smiles": "COc1cc(Cl)ccc1Nc1ncc(C(=O)N2CCN(c3ccccc3OC)CC2)c2ccccc12", "activity change, negative = inhibition": -7.62}, {"smiles": "O=C(CN1C(=O)CCn2nc(-c3ccccc3)cc21)NCc1ccccc1", "activity change, negative = inhibition": -13.6}, {"smiles": "COc1ccc(N2CCN(c3nc(-c4ccccc4F)nc4ccccc34)CC2)cc1", "activity change, negative = inhibition": -28}, {"smiles": "Cc1ccc(Cl)cc1NC(=O)COC(=O)C1CCCCC1", "activity change, negative = inhibition": -12.7}, {"smiles": "O=C(c1ccc2c(c1)N(Cc1ccc(Cl)cc1)C(=O)c1ccccc1S2(=O)=O)N1CCCCC1", "activity change, negative = inhibition": -19.6}, {"smiles": "O=C(CS(=O)(=O)c1cccc2nsnc12)N1CCN(c2cccc(Cl)c2)CC1", "activity change, negative = inhibition": -10.8}, {"smiles": "CSc1nc(-c2ccccc2Cl)nc2c1Cc1c(CO)cnc(C)c1O2", "activity change, negative = inhibition": -2.32}, {"smiles": "Cc1ccc(S(=O)(=O)/N=C2\\C=C(NS(=O)(=O)c3ccc(C)cc3)C(=O)c3ccccc32)cc1", "Potency": "79.4 µM (active)"}, {"smiles": "Clc1ccccc1CSc1nnc(-c2ccco2)c(-c2ccco2)n1", "Potency": "25.1 µM (active)"}, {"smiles": "COc1ccccc1Nc1c2c(nc3ccc(NC(=O)/C=C/c4cc(OC)c(OC)c(OC)c4)cc13)CCCC2", "activity change, negative = inhibition": -19}, {"smiles": "CCOc1ccc(NC(=O)c2cc3c(=O)n(Cc4cccs4)ccc3nc2C)cc1", "activity change, negative = inhibition": 1.5}, {"smiles": "O=C(C1=C(O)C(=O)N(CCOCCO)C1c1ccccn1)c1cccs1", "note": "(centres undefined)", "activity change, negative = inhibition": -5.89}, {"smiles": "CC1=C(C(=O)OCc2ccc(C)cc2)C(c2c(Cl)cccc2Cl)CC(=O)N1", "note": "(centres undefined)", "activity change, negative = inhibition": -15.6}, {"smiles": "CCSc1nnc(NC(=O)c2cc(=O)c3cc(C)c(C)cc3o2)s1", "activity change, negative = inhibition": -14.5}, {"smiles": "Cn1c(=O)oc2cc(S(=O)(=O)CCC(=O)NCCc3ccc(Cl)cc3)ccc21", "activity change, negative = inhibition": -13.5}, {"smiles": "N#Cc1ccccc1CN1C(=O)S/C(=C/c2cccn2-c2cccc(C(=O)O)c2)C1=O", "Potency": "3.16 µM (active)"}, {"smiles": "COc1ccc(CCNCc2c(C(=O)O)c(C)n(Cc3cccc(C)c3)c2C)cc1OC", "activity change, negative = inhibition": -19.4}, {"smiles": "COc1ccc(CCNC(=O)c2cnc3sc(N4CCCCCC4)nn3c2=O)cc1OC", "activity change, negative = inhibition": -23.6}, {"smiles": "COCCCNc1nc2c(-c3cccc(C)c3)nnn2c2ccc(Cl)cc12", "Potency": "25.1 µM (active)"}, {"smiles": "CCOC(=O)Cc1csc(NC(=O)CN(C)S(=O)(=O)c2ccc3c(c2)CCC(=O)N3)n1", "activity change, negative = inhibition": -11}, {"smiles": "O=C(CSC1=Nc2ccccc2C2=NC(CC(=O)NCc3ccco3)C(=O)N12)NCc1ccco1", "note": "(centres undefined)", "Potency": "15.8 µM (active)"}, {"smiles": "CC1CCN(c2nc3ccc(C(=O)N4CCN(c5ccccc5)CC4)cc3s2)CC1", "activity change, negative = inhibition": -14.8}, {"smiles": "CCC(=O)N1c2ccccc2CC1C(=O)N1CCN(c2ccccc2F)CC1", "note": "(centres undefined)", "activity change, negative = inhibition": -10.7}, {"smiles": "O=C(CCC(=O)N1CC2CCCN2c2ccccc21)NCc1ccccc1Cl", "note": "(centres undefined)", "activity change, negative = inhibition": -1.54}, {"smiles": "Cc1ccc(C)c(N2CCN(C(c3ccccc3)c3nnc(-c4ccccc4)o3)CC2)c1", "note": "(centres undefined)", "activity change, negative = inhibition": -21}, {"smiles": "Cc1cc(C)c2c(c1)c(C)cc1nnc(SCC(=O)NCc3ccco3)n12", "activity change, negative = inhibition": -9.48}, {"smiles": "O=C1CC(c2nnc(Cc3ccc(Cl)cc3)o2)CN1c1ccccc1", "note": "(centres undefined)", "activity change, negative = inhibition": -16.8}, {"smiles": "CC1(C)N=C(SCc2ccccc2Cl)c2ccccc2N1", "activity change, negative = inhibition": -4.35}, {"smiles": "Cc1cc(C)n2nc(SCC(=O)NC(=O)NCc3ccco3)nc2n1", "activity change, negative = inhibition": -12.1}, {"smiles": "COc1cc(Cl)c(NC(=O)CC(C)S(=O)(=O)c2cc3c(cc2C)NC(=O)CO3)c(OC)c1", "note": "(centres undefined)", "activity change, negative = inhibition": -23.9}, {"smiles": "O=C(NC1=CC(=O)c2ccccc2C1=O)c1ccccc1", "Potency": "89.1 µM (active)"}, {"smiles": "Cc1ccc(Cl)cc1NC(=O)C(C)n1nnc2sc(-c3ccccc3)cc2c1=O", "note": "(centres undefined)", "activity change, negative = inhibition": -17.2}, {"smiles": "Cc1ccc(NS(=O)(=O)c2ccc(N/N=C/c3ccccc3OCC(=O)O)c([N+](=O)[O-])c2)c(C)c1", "Potency": "70.8 µM (active)"}]}]}
